Values joined by “and” are separate entries in the source; they are usually repeats but may differ in a detail not shown here. Identical values can stand only once. About 650 (0.2%) of roughly 330,000 compounds were called active. The sample holds actives, similar compounds and a random draw of the others, so the mix is not that of the screen. No stated cut-off is given here; in the data, active means inhibition above about 50%; inactive means the rest.
target: Integrin alpha-4 (Homo sapiens) (UniProt P13612); assay: inhibition in human VLA-4 binding assay, primary screen, VLA-4 allosteric modulator project, MLPCN library, flow cytometry, VLA-4 expressing cells (AID 2557); conditions: ligand binding flow cytometry, stronger effect = higher value, about 7 µM as worked out from the volumes in the protocol
Sequence (P13612 whole entry, looked up): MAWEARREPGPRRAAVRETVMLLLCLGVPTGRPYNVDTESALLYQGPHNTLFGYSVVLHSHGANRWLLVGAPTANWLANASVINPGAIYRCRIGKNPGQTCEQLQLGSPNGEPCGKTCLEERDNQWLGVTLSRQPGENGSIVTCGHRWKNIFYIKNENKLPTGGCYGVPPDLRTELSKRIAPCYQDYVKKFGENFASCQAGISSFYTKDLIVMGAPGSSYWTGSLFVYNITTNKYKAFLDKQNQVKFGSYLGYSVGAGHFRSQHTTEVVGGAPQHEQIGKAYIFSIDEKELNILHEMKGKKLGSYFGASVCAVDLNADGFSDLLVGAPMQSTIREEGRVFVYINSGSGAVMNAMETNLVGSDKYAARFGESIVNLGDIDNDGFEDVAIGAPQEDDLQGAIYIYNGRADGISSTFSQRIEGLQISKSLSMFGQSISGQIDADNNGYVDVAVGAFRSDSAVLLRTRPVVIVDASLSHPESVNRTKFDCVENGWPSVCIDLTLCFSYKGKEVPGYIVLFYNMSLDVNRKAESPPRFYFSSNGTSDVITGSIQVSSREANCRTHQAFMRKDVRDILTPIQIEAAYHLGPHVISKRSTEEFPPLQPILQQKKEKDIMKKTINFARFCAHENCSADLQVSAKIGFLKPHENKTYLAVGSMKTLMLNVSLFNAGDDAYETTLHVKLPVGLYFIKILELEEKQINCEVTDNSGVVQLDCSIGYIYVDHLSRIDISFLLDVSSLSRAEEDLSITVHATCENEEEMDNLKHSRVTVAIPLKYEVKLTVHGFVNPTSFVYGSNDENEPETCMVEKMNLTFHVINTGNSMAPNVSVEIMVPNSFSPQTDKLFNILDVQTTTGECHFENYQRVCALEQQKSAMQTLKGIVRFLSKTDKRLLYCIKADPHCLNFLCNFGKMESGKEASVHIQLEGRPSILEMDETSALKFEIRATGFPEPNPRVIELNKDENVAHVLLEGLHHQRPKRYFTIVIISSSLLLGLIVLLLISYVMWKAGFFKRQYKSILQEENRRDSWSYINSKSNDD

Compound	inhibition
O=c1c2ccccc2nc(-c2ccc(Cl)cc2Cl)n1-c1ccncc1	62.6% (active)
Cn1c(O)c(C(=Nc2ccc(F)cc2)c2ccccc2)c(=O)n(C)c1=O	5.63% (inactive)
CCOC(=O)CC1=C(C(=O)OCC)C2(C(=O)N1)C(C(=O)OC)=C(N)Oc1ccccc12 (stereo not given)	-7.95% (inactive)
COc1ccc(-n2c(-c3ccccc3)nc3ccccc3c2=O)cc1	-3.5% (inactive)
C=CCn1c(O)c(/C=N/N2CCOCC2)c(=O)[nH]c1=S	7.33% (inactive)
CCOC(=O)C1=C(C)OC(N)=C(C(=O)OC)C12C(=O)Nc1ccc(Br)cc12 (stereo not given)	15.8% (inactive)
Cc1nc2ccccc2c(=O)n1-c1ccc(Cl)cc1Cl	24.4% (inactive)
C=CCN1C(=O)C2(C(C(=O)OCC)=C(N)Oc3c2c(=O)oc2ccccc32)c2ccccc21 (stereo not given)	59.3% (active)
CN(C)C(=O)Oc1cc(OC(=O)N(C)C)cc(C(O)CNC(C)(C)C)c1 (stereo not given)	-22.5% (inactive) and -5.62% (inactive)
CCc1nnc(NS(=O)(=O)c2ccc(N=Cc3c(O)n(-c4ccccc4)c(=O)[nH]c3=O)cc2)s1	-0.39% (inactive)
